Only some compounds are listed: those with a hit (about 22% of all), similar ones and a draw of the others.
CYP2C9 inhib = inhibitors of human CYP2C9; P11712; CYP2C9 Supersomes, luciferin-H conversion, luminescence; inhibition, % at 5 µM; 96,000 compounds, 20% hits;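 active = blocking of liver enzyme CYP2C9 beyond about 50% at 5 µM, limit read from the data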
Measles CPE = protection of cells from measles virus. Measles virus-infected cells, CPE protection, absorbance. protection (pct of control), % at 4 µM. 140,000 compounds, 1.5% hits; in the data active = protection mostly above about 24%, no sharp cut-off; inactive = mostly below about 26%
CYP2C9 act = CYP2C9 (human) activation. activation factor at 5 µM. recombinant CYP2C9, luciferin-H conversion, luminescence; active compounds read high; factor 1 = untreated enzyme, 0 = blocked. P11712. 96,000 compounds, 1.4% hits;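 active = activation factor of 2 or more for CYP2C9 at a 5 µM dose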;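 also: 0 = sulfaphenazole-blocked wells and 1 = vehicle-only wells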
CYP2C19 act = increases human CYP2C19 enzyme activity; P33261; recombinant CYP2C19, luciferin-H EGE luminescence; active compounds read high; 0 = fully inhibited enzyme, 1 = untreated enzyme; activation factor at 5 µM; 96,000 tested, under 10 active; AID 1025;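 active = activation factor of at least 2 at 5 µM in the primary screen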;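 also: 0 = wells with 2.5 mM tranylcypromine and 1 = vehicle-only wells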
Target sequence (P33261 whole entry, looked up): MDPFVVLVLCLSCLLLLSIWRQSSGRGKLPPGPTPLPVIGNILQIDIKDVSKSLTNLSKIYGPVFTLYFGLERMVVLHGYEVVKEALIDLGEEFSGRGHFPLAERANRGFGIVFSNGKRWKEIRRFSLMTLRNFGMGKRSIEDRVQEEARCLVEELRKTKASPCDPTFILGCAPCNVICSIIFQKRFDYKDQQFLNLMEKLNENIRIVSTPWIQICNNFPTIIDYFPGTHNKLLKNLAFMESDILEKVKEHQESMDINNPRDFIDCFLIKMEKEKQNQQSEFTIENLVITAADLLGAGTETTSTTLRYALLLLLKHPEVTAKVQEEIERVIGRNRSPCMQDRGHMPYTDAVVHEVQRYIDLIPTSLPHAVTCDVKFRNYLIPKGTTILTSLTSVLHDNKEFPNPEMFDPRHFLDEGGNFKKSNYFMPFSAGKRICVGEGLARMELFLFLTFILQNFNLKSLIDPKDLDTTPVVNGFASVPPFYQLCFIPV
CYP2C19 inh = blocks human cytochrome P450 2C19; P33261; CYP2C19 Supersomes, luciferin-H EGE luminescence, 30 min; inhibition, % at 5 µM; 96,000 compounds, 21% hits;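 active = CYP2C19 inhibition above a set limit at 5 µM in the primary screen, cut at about 50% in these data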;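 also: plate controls were negative control wells for no effect and 2.5 mM tranylcypromine positive control for full effect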
An asterisk follows results filed as active.

What do the screens show for `Cc1ccc(N(O)C(=O)OCCNC(=O)Nc2ccccc2)cc1`?
CYP2C9 inhib: 92*; Measles CPE: 7; CYP2C9 act: 0.1; CYP2C19 act: 0.1; CYP2C19 inh: 94*

How did Cc1nn(Cc2ccc(Cl)c(Cl)c2)c(C)c1NC(=O)c1cc(CC(C)C)on1 do in these assays?
CYP2C9 inhib: 82*; Measles CPE: 4; CYP2C9 act: 0.2; CYP2C19 act: 0.3; CYP2C19 inh: 74*

Results for CCOC(=O)c1c(C)[nH]c(N=Nc2cccc(C)c2)c1C ?
CYP2C9 inhib: 93*; Measles CPE: 3; CYP2C9 act: 0.1; CYP2C19 act: 0.4; CYP2C19 inh: 56*

Results for COc1cc(NC(=O)CSc2nc3ccccc3c(=O)n2C)ccc1NC(=O)c1ccco1 ?
CYP2C9 inhib: 14; Measles CPE: 16; CYP2C9 act: 0.9; CYP2C19 act: 1; CYP2C19 inh: 0

How did COc1ccc(-c2cc(C3CCN(c4cc(Cl)nc(N)n4)CC3)[nH]n2)cc1 do in these assays?
CYP2C9 inhib: 24; Measles CPE: 8; CYP2C9 act: 0.8; CYP2C19 act: 0.4; CYP2C19 inh: 59*

How did O=C(Nc1ccccc1)c1ccc(S(=O)(=O)NCC2CCCO2)cc1 (configuration not stated) do in these assays?
CYP2C9 inhib: 11; Measles CPE: 24; CYP2C9 act: 0.9; CYP2C19 act: 1; CYP2C19 inh: 3

Results for CCCc1nc(N)c(C#N)c(-c2cccnc2)c1CC ?
CYP2C9 inhib: 24; Measles CPE: 6; CYP2C9 act: 0.8; CYP2C19 act: 0.4; CYP2C19 inh: 61*

What do the screens show for `CN1c2ccccc2-c2nc3ccccc3n2C1c1cccs1` (configuration not stated)?
Measles CPE: 23

What do the screens show for `CCOC(=O)C1=C(C)N(c2ccccc2)C(=O)C1CC(=O)O` (configuration not stated)?
CYP2C9 inhib: 41; Measles CPE: 5; CYP2C9 act: 0.6; CYP2C19 act: 0.5; CYP2C19 inh: 53*

What do the screens show for `C/C=C/C=N/NC(=O)CN(c1ccc(Br)cc1)S(=O)(=O)c1ccccc1`?
Measles CPE: 3

Results for COc1ccccc1NC(=O)C1CC(=O)OC1c1ccccc1 (configuration not stated) ?
CYP2C9 inhib: 12; Measles CPE: 21; CYP2C9 act: 0.9; CYP2C19 act: 0.2; CYP2C19 inh: 78*

Results for CCOC(=O)c1c(/N=C/c2cccc(C)c2O)sc2c1CCN(C)C2 ?
Measles CPE: 3

How did COc1ccc(CCn2c(N)c(C#N)c3nc4ccccc4nc32)cc1OC do in these assays?
CYP2C9 inhib: 40; Measles CPE: 20; CYP2C9 act: 0.6; CYP2C19 act: 0; CYP2C19 inh: 98*

Results for COc1cccc(C(=O)O/N=C(\N)Cc2ccc(Cl)cc2)c1 ?
Measles CPE: 5

Results for C=CCNC(=O)COc1cc(C)ccc1C ?
Measles CPE: 10

Results for O=C(Nc1nccs1)C1Cc2ccccc2CN1S(=O)(=O)c1ccc(F)cc1 (configuration not stated) ?
CYP2C9 inhib: 35; Measles CPE: 4; CYP2C9 act: 0.6; CYP2C19 act: 0.4; CYP2C19 inh: 61*

Results for CCc1nc2c3cnn(-c4cc(Cl)ccc4C)c3ncn2n1 ?
CYP2C9 inhib: 7; Measles CPE: 7; CYP2C9 act: 0.9; CYP2C19 act: 0.1; CYP2C19 inh: 85*

What do the screens show for `COc1ccc(C2C(C#N)=C(N)Oc3n[nH]c(C)c32)cc1Cn1cc([N+](=O)[O-])cn1` (configuration not stated)?
CYP2C9 inhib: 67*; Measles CPE: 20; CYP2C9 act: 0.3; CYP2C19 act: 0.8; CYP2C19 inh: 21

How did COc1ccc(-c2cc(=O)oc3cc(OCc4nn[nH]n4)ccc23)cc1 do in these assays?
CYP2C9 inhib: 76*; Measles CPE: 12; CYP2C9 act: 0.2; CYP2C19 act: 0.7; CYP2C19 inh: 31

How did O=C(Oc1c(Br)cc([N+](=O)[O-])cc1Br)c1cccnc1 do in these assays?
Measles CPE: 6

How did O=C(NC1CCSC1=O)c1ccc(Cl)cc1 (configuration not stated) do in these assays?
CYP2C9 inhib: -13; Measles CPE: 13; CYP2C9 act: 1.1; CYP2C19 act: 1; CYP2C19 inh: -2

What do the screens show for `Cn1c(CNC(=O)c2ccc(F)cc2)nc2ccccc21`?
CYP2C9 inhib: -38; Measles CPE: 7; CYP2C9 act: 1.4; CYP2C19 act: 0.3; CYP2C19 inh: 72*

How did COc1ccc(OC)c(C2CC(=O)N3CN(c4cccc(Cl)c4)CSC3=C2C#N)c1 (configuration not stated) do in these assays?
CYP2C9 inhib: 90*; Measles CPE: 21; CYP2C9 act: 0.1; CYP2C19 act: 0.3; CYP2C19 inh: 70*

What do the screens show for `Cc1ccc(S(=O)(=O)Nc2cc(C)c(O)c(S(=O)(=O)c3ccc(C)cc3)c2)cc1`?
CYP2C9 inhib: 77*; Measles CPE: 7; CYP2C9 act: 0.2; CYP2C19 act: 0.6; CYP2C19 inh: 36

How did COc1cccc(-n2c(SCC(=O)Nc3nccs3)nnc2-c2ccoc2C)c1 do in these assays?
Measles CPE: 8

What do the screens show for `O=C(COc1ccc(S(=O)(=O)NC2CCCCC2)cc1Cl)NCc1cccnc1`?
CYP2C9 inhib: 98*; Measles CPE: 25; CYP2C9 act: 0; CYP2C19 act: 0.5; CYP2C19 inh: 50

What do the screens show for `C=CCn1c(N)c(C(=O)OCCC)c2nc3ccccc3nc21`?
CYP2C9 inhib: 69*; Measles CPE: 8; CYP2C9 act: 0.3; CYP2C19 act: 0.2; CYP2C19 inh: 77*

What do the screens show for `O=C(CCl)Nc1cc(S(=O)(=O)N2CCCCCC2)ccc1Cl`?
Measles CPE: 13

How did CC1(C(=O)N2CC3(CC(c4cccc([N+](=O)[O-])c4)=NO3)C[C@H]2C(=O)NCC(N)=O)CC1 (some centres not stated) do in these assays?
CYP2C9 inhib: -15; Measles CPE: 10; CYP2C9 act: 1.1; CYP2C19 act: 1; CYP2C19 inh: 5

How did CC1=C(OC(=O)c2ccccc2)C(C)(C)C(c2ccccc2)OC1=O (configuration not stated) do in these assays?
CYP2C9 inhib: 28; Measles CPE: 8; CYP2C9 act: 0.7; CYP2C19 act: 0.6; CYP2C19 inh: 40

How did CC1=C(C(=O)OCc2ccccc2)C(c2ccc(C#N)cc2)NC(=O)N1CCCC(=O)O (configuration not stated) do in these assays?
Measles CPE: 31*

How did Nc1[nH]nc2nc(N3CCCC3)nc(-c3ccccc3)c12 do in these assays?
CYP2C9 inhib: -4; Measles CPE: 8; CYP2C9 act: 1; CYP2C19 act: 1; CYP2C19 inh: 0

Results for Cc1nnc(C)c2c(C)n(C(c3ccccc3)c3ccccc3)c(C)c12 ?
CYP2C9 inhib: 56*; Measles CPE: 2; CYP2C9 act: 0.4; CYP2C19 act: 0.6; CYP2C19 inh: 41

Screening data (PubChem)
